From PubChem BioAssay (NCI)
The panel holds about 83,000 compounds, 20% with a hit somewhere; the sample as a whole holds those more often.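 Values shown are percent growth following 48 h exposure of cells in 96-well plates to a single concentration of compound; below 10 was considered active.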 A number with no mark means an inactive call. Calls of active or inactive are those of the source.

tested on: SK-MEL-2 melanoma; test: NCI-60 one-dose screen, 48 h (100 = growth as untreated, 0 = no growth, -100 = all killed); settings: 10 µM unless noted
Procedure: Growth inhibition of the SK-MEL-2 human tumor cell line is measured as a screen for anti-cancer activity. Cells are grown in 96 well plates and exposed to the test compound for 48 hours. Compounds are tested at a single concentration, which is 10^-5 M for most compounds. The reported endpoint is percent growth (GI% or GIPRCNT), where numbers from 0 - 100% represent growth inhibition, and numbers from -100% - 0 represent cell death. For example, a value of 40 represents 60% growth inhibition. A value of 0 means no net growth occurred over the course of the experiment. A value of -40 indicates 40% of cells at the beginning of the experiment died by the end of the experiment. A value of -100 means all cells are dead at the end of the experiment.
NCI-60 Human Tumor Cell Lines Screen was performed using the standard one-dose NCI protocol, which is described in more detail at https://dtp.cancer.gov/discovery_development/nci-60/default.htm.
Compounds with GIPRCNT values below 10 were considered active. Activity score was based on GIPRCNT using the following formula: […]
Score is 0 for GIPRCNT values of 100 or above, 50 for GIPRCNT values of 0, and 100 for GIPRCNT values of -100.

| Structure (SMILES) | growth |
| --- | --- |
| Cc1ccc(-n2nnc(C3=NCCc4c3[nH]c3ccc(Cl)cc43)c2C)cc1 | 62.6% |
| C[C@@H]1CC[C@@H]2[C@@H]1[C@H](OC(=O)c1ccc3ccccc3c1)[C@]1(C3CCCCC3)C[C@@H](OC(=O)CO)[C@@]2(C)O1 | 69.5% |
| CCN(CC)CCOc1ccc(/C(=C(\C)c2ccc(F)c(OC)c2)c2ccc(Cl)cc2)cc1 | 67.7% |
| [2H]c1nc(Nc2ncc(F)c(-c3cc(F)c4nc(C)n(C(C)C)c4c3)n2)c([2H])c([2H])c1CN1CCN(C([2H])([2H])C([2H])([2H])[2H])CC1 | 50.1% |
| COc1cc(NC(=O)c2cccc(-c3cc(=O)c4c(OC)c(OC)c(OC)cc4o3)c2)cc(OC)c1OC | 41.7% |
| COc1cc2c(cc1OC)-c1ccc3cc4c(cc3c1N(CCN1CCCC1)C2)OCO4 | 57.9% |
| Clc1ccc2c(NCCCN3CCN(c4nc(N5CCOCC5)nc5ccccc45)CC3)ccnc2c1 | -5.64% (active) |
| CCN(CC)c1ccc(Nc2ccc(CC(=O)c3ccccc3)cc2)cc1 | 81.7% |
| CCc1cc(Cc2cc(CC)cc(C(C)(C)C)c2O)c(O)c(C(C)(C)C)c1 | 52.9% |
| COc1ccc(-n2sc(=O)n(Cc3ccc(COC(=O)C(C)c4ccc(CC(C)C)cc4)cc3)c2=O)cc1 (stereo not given) | 89.7% |
| C=C1C(=O)O[C@H]2[C@H]1CC/C(COC(=O)/C=C\C(=O)NCc1ccc(Cn3c(=O)sn(CCCC)c3=O)cc1)=C\CC[C@@]1(C)O[C@@H]21 | -54.2% (active) |
| CCOC(=O)Cc1csc2nc(-c3ccccc3)nn12 | 114% |
| COc1ccc(C2CC(c3ccc4ccccc4c3)=NN2c2nc(O)c(C3=c4cc(Cl)ccc4=NC3=O)s2)cc1 (stereo not given) | -77% (active) |
| CCCCS(=O)(=O)Oc1ccc(-c2nc(C)c(C(=O)OCC)s2)cc1C=O | 97.2% |
| C=C(C)[C@@H]1CC[C@]2(CN)CC[C@]3(C)[C@H](CC[C@@H]4[C@@]5(C)CCC(N)[C@@](C)(CO)[C@@H]5CC[C@]43C)[C@@H]12 (stereo not given in full) | -86.4% (active) |
| CCOc1cc(C2C(Cl)C(=O)N2n2cnnc2)ccc1O (stereo not given) | 100% |
| Cn1cc(Nc2nccc(-c3ccc(N4CCCC4)c(C#N)c3)n2)cn1 | 3.95% (active) |
| C=C1C(=O)O[C@H]2[C@H]1CC/C(Cn1cc(CNCCc3c[nH]c4ccccc34)nn1)=C\CC[C@@]1(C)O[C@@H]21 | 61.4% |
| CCn1c(Sc2nnc(NC(=O)CSC(=S)N3CCCCC3)s2)nc2c1c(=O)n(C)c(=O)n2C | 81.2% |
| Nc1nc(N)c(-c2ccc(Cl)cc2)c(/C=C/c2ccc([N+](=O)[O-])cc2)n1 | 88.7% |

| Structure (SMILES) | growth |
| --- | --- |
| CC(C)n1nc(C#Cc2cccc(NC(=O)c3cccc(C(F)(F)F)c3)c2)c2c(N)ncnc21 | -65.2% (active) |
| NC(N)=N/N=C/c1ccc(Br)cc1 | 77.8% |
| CCOC(=O)C1=C(C)NC(SCc2nnc(-c3ccc(Cl)cc3)o2)=NC1c1ccc(Cl)cc1Cl (stereo not given) | 60.3% |
| O=C(C[C@@]1(O)C(=O)Nc2c(Cl)ccc(Cl)c21)c1ccc(C2CC2)cc1 | 43.1% |
| O=C(Nc1ccccc1Cl)OCCN1CCOCC1 | 96.7% |
| CC1(C)N=C(N)N=C(N)N1c1ccc(Cl)c(Cl)c1 | 64.6% |
| C=C(C)C1CCC(=C)C2CCC3(C)OC12/C=C(/COC(C)=O)CCC3O (stereo not given) | 85.4% |
| CC(C)n1nc(C#Cc2cccc(O)c2)c2c(N)ncnc21 | -76.9% (active) |
| CC(=O)C(C(C)=O)c1nc2sc3cc(Cl)ccc3n2c(=N)c1C#N | 86.8% |
| COC1=CC(c2ccc[nH]2)=N/C1=C\c1[nH]c(C)c(C(=O)OCCn2cc(CCC[C@@H]3Cc4cc(O)ccc4C4CC[C@]5(C)[C@@H](O)CC[C@H]5C43)nn2)c1C (stereo not given in full) | 122% |
| Cn1c(NCCc2ccc(O)c(O)c2)nc2c1c(=O)n(Cc1ccc(Cl)cc1)c(=O)n2C | 95% |
| COc1ccc(OC)c(/C=C2\COc3ccc(O)c(O)c3C2=O)c1 | 76.6% |
| CC(=O)NCC(=O)Nc1ccc(-c2nnc3ccccn23)nc1.CC(=O)NCC(=O)Nc1ccc(-c2nnc3ccccn23)nc1.[Pt+2] | 91.4% |
| CCc1nc2ccccc2[nH]1 | 127% |
| CCCCCCCCn1cc(C2=C(c3coc4ccc(OC)cc34)C(=O)NC2=O)c2ccccc21 | 107% |
| Cc1nc(Nc2ccc(NC(=S)Nc3ccccc3)cc2)nc2nc(Nc3cccc(Cl)c3)[nH]c(=O)c12 | 88.8% |
| N#Cc1c(N)nc2c(nnn2-c2cccc(Br)c2)c1N | 103% |
| CC(C)(C)CC(C)(C)Nc1c(-c2ccc(-c3ccccc3)cc2)nc2cnccn12 | 72.2% |
| N#Cc1c(N)nc2c(nnn2-c2cccc(C(F)(F)F)c2)c1N | 91.2% |
| Clc1ccc(/C=C/c2nc(Nc3ccc(Cl)cc3)c3ccccc3n2)cc1 | 106% |
